PubChem BioAssay (Tox21)
Records with an inconclusive call do not appear. Activity calls are given as the source filed them. Calls follow the shape of the dose curve; as a rule, active = well fitted cell-killing curve with a large enough effect in the repeat runs; inconclusive = weak or mixed curves, or effect the other way; inactive = flat fitted curve, though single readings scatter.

assay: qHTS assay to identify small molecule that activate the aryl hydrocarbon receptor (AhR) signaling pathway - cell viability counter screen (AID 743086); settings: HepG2-AhR-luc viability, CellTiter-Fluor, 24 h; series mostly up to 70.3 µM; viability change, negative = cytotoxic: at the top concentration; also: nearly all actives have a fitted effect of over 45% in size;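 as to viability change, negative = cytotoxic: HepG2 liver cells carrying the AhR DRE luciferase reporter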
From the text: U.S. Tox21 Program National Center for Advancing Translational Sciences [NCATS] NIH Chemical Genomics Center [NCGC] U.S. Environmental Protection Agency [EPA] National Institutes of Environmental Health Sciences [NIEHS] National Toxicology Program [NTP] U.S. Food and Drug Administration [FDA] Tox21 Assay overview: The Aryl hydrocarbon Receptor (AhR), a member of the family of basic helix-loop-helix transcription factors, is crucial to adaptive responses to environmental changes. AhR mediates cellular responses to environmental pollutants such as aromatic hydrocarbons through induction of phase I and II enzymes but also interacts with other nuclear receptor signaling pathways A cell based HepG2-AhR-luc assay (HG2L7.5c1 cell line, developed by Dr. Michael S. Denison, University of California at Davis) was used to assess the activation of AhR. HepG2 (human hepatocellular carcinoma) cells were stably transfected with an Ah receptor-responsive firefly luciferase reporter gene plasmid containing 20 dioxin responsive elements and luciferase reporter gene. Increased luciferase activity can be used to identify the compounds that induce AhR activation. The cytotoxicity of the compounds screened against the HepG2-AhR-luc cell line was tested in parallel by measuring the cell viability using CellTiter-Fluor assay in the same wells.
Tox21 Assay Protocol Summary: 4000 cells in 5 uL/well were dispensed into white wall/solid bottom 1536-well plates using a Multidrop Combi (Thermo Fisher Scientific Inc., Waltham, MA) dispenser. After the assay plates were incubated at 37C for 5 h, 23 nL of compound or DMSO vehicle was transferred to the assay plates by a pintool station (Kalypsys, San Diego, CA). The plates were incubated at 37C for 24 hr. For cell viability measurement, 1 ul/well of CellTiter-Fluor reagent (Promega, Madison, WI) was added into the assay plates using a Flying Reagent Dispenser (FRD) (Aurora Discovery, CA),and then the assay plates were incubated at 37C for 30 min. The fluorescence intensity in the plates was measured using a ViewLux plate reader (PerkinElmer, Shelton, CT), followed by the addition of 4 uL of ONE-Glo Luciferase Assay reagent (Promega) using an FRD (Aurora Discovery). After the assay plates were incubated at room temperature for 30 min, luminescence intensity was measured using a ViewLux plate reader (Perkin Elmer).
% is scaled to controls: 0 for no effect and ±100 for the full control effect; potency is read from the fitted curve at half-maximal effect.

Structure (SMILES) | viability change, negative = cytotoxic | Potency
CCCCCC=CCC=CCCCCCCCC(=O)OCC | 6.42% (inactive) | 
Cc1cc(C(=C2C=CC(=Nc3ccc(S(=O)(=O)O)cc3S(=O)(=O)O)C=C2)c2ccc(Nc3ccc(S(=O)(=O)O)cc3)cc2)ccc1N | -6.74% (inactive) | 
CCCCCCCCCCCC(=O)[O][Sn]([CH2]CCC)([CH2]CCC)[O]C(=O)CCCCCCCCCCC | -0.738% (inactive) | 
CCCCCCCCCOC(C)=O | 6.95% (inactive) | 
O=C(NCCCN1CCOCC1)c1ccc(Cl)cc1 | 0.954% (inactive) | 
N#C[C@@H]1C[C@@H]2C[C@@H]2N1C(=O)[C@@H](N)C12CC3CC(CC(O)(C3)C1)C2 | 3.5% (inactive) | 
CCCCC(CC)CNCC(CC)CCCC (stereo not given) | 4.44% (inactive) | 
O=C(Nc1ccc([N+](=O)[O-])cc1)Nc1ccc([N+](=O)[O-])cc1 | 0.706% (inactive) | 
Nc1ccc(S(=O)(=O)O)cc1 | -1.8% [at 95 µM] (inactive) | 
Cc1nccn1-c1ccc(Sc2cccc(C3(C(N)=O)CCOCC3)c2)cc1 | -5.89% (inactive) | 
CC(=O)[C@H]1CC[C@H]2[C@@H]3C=CC4=CC(=O)CC[C@@]4(C)[C@@H]3CC[C@]12C | 20.3% [at 32.5 µM] (inactive) | 
CC[C@@H]([C@H](C)O)n1ncn(-c2ccc(N3CCN(c4ccc(OC[C@@H]5CO[C@@](Cn6cncn6)(c6ccc(F)cc6F)C5)cc4)CC3)cc2)c1=O | -11.8% (inactive) | 
CCCC1C(CC)=CC(CC)=CN1c1ccccc1 (stereo not given) | -18.2% (inactive) | 
CCCCCCCC/C=C\CCCCCCCC(=O)OC(CO)CO | 20.5% (inactive) | 
CCCc1c(OCCCOc2ccc(OCC(=O)O)cc2)ccc(C(C)=O)c1O | -2.35% (inactive) | 
CO[Si](C)(OC)OC | 2.99% (inactive) | 
CC(=O)Oc1ccc2c(c1)CC[C@@H]1[C@@H]2CC[C@]2(C)[C@@H](O)CC[C@@H]12 | 0.973% (inactive) | 
O=C(O)c1cccc(O)c1 | -1.2% [at 95 µM] (inactive) | 
CC(=O)Oc1ccc(C(=C2CCCCC2)c2ccc(OC(C)=O)cc2)cc1 | -0.968% (inactive) | 
CCCCC(=O)O[C@]1(C(=O)CO)[C@@H](C)C[C@H]2[C@@H]3CCC4=CC(=O)C=C[C@]4(C)[C@@]3(F)[C@@H](O)C[C@@]21C | -18.4% (inactive) | 

Structure (SMILES) | viability change, negative = cytotoxic | Potency
O=C(CS)OCCOC(=O)CS | 5.51% (inactive) | 
CCC(=O)Oc1ccc(/C(CC)=C(\CC)c2ccc(OC(=O)CC)cc2)cc1 | 0.319% (inactive) | 
CCOC(=O)c1ccccc1C | 1.74% (inactive) | 
COC(=O)CC(=O)C(C)(C)C | -6.47% (inactive) | 
CC(C)CCCC(=O)O | 2.46% (inactive) | 
CC1=CC(=O)CC(C)(C)C1(O)/C=C/C(C)=C\C(=O)O (stereo not given) | -11.7% (inactive) | 
CCC1(C)CC(=O)NC1=O (stereo not given) | 12.4% (inactive) | 
COc1ccc(C(=O)c2cccc(O)c2)c(OC)c1 | -2.2% (inactive) | 
O=S1OCCO1 | -0.619% [at 95 µM] (inactive) | 
CO[C@@]12[C@H](COC(N)=O)C3=C(C(=O)C(C)=C(N)C3=O)N1C[C@@H]1N[C@@H]12 |  | 29.8 µM (active)
[O]=[Bi] | -5.07% [at 8.47 µM] (inactive) | 
CN1CCN(CCCN2c3ccccc3Sc3ccc(S(=O)(=O)N(C)C)cc32)CC1 | -5.47% [at 32.5 µM] (inactive) | 
Cc1nc2ccccc2s1 | 3.35% [at 95 µM] (inactive) | 
CC[C@H](NC(=O)c1cc(F)ccc1NS(=O)(=O)c1cccc2cccnc12)c1ccccc1 | -0.929% (inactive) | 
CO[C@H]1C=CO[C@@]2(C)Oc3c(C)c(O)c4c(O)c(c5c(c4c3C2=O)=NC2(CCN(CC(C)C)CC2)N=5)NC(=O)/C(C)=C\C=C/[C@H](C)[C@H](O)[C@@H](C)[C@@H](O)[C@@H](C)[C@H](OC(C)=O)[C@@H]1C |  | 15 µM (active)
CC#N | -1.27% [at 95 µM] (inactive) | 
C=CCOC(=O)/C=C\C(=O)OCC=C | -0.978% [at 95 µM] (inactive) | 
COCC(O)CO (stereo not given) | -1.27% [at 95 µM] (inactive) | 
O=S(=O)(c1ccccc1)c1ccc(Cl)cc1 | 3.76% (inactive) | 
Nc1nccs1 |  | inactive
